# Results published in PubChem BioAssay (NCI).
# This is part of a sample that, as a whole, favours compounds with a hit. Of some 83,000 tested, about 20% had one in any assay.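 Growth was measured after 48 h exposure to one concentration of compound in 96-well plates. Values under 10 count as active.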 A number with no mark means an inactive call. Active and inactive are the calls of the source.
# Test system: HL-60(TB) leukemia
# Assay: NCI-60 one-dose screen, 48 h (100 = growth as untreated, 0 = no growth, -100 = all killed)
# Conditions: 10 µM unless noted
row,Compound,growth
1,FC(F)(F)c1cc2c(Cl)ncnc2n1CCC1CCOCC1,-59.6% (active)
2,COc1ccc(-c2nc3ccccc3n2CC(=O)N=Nc2c(O)[nH]c3ccc(Br)cc23)cc1,45.2%
3,COC(=O)c1c(C(=O)OC)c2c3ccccc3c3ccccc3n2c1C(=O)C(C)(C)C,72.5%
4,O=C(Nc1ccc(I)cc1F)c1cc(-c2ccc(F)cc2F)ccc1O,-30.4% (active)
5,NS(=O)(=O)c1ccc(N2N=C(c3ccc(NC(=O)Nc4ccccc4)cc3)CC2c2ccc(Br)cc2)cc1 (stereo not drawn),-4.8% (active)
6,CC(=O)OC[C@@]1(C)C2CC[C@]3(C)C(CC=C4C5CC(C)(C)CC[C@]5(C(=O)Nc5ccc(F)cc5)CC[C@]43C)[C@@]2(C)C[C@@H](OC(C)=O)[C@@H]1OC(C)=O (stereo partly drawn),27.9%
7,O=C(CN1CCN(c2ncnc3c2cnn3-c2ccccc2)CC1)Nc1ccc(Cl)cc1,58.6%
8,CC(C)Sc1nc(NC2CC2)c(C#N)c(-c2ccccc2)n1,98.1%
9,Cc1ccc(N=Nc2c(N)nn3c(-c4cc5cc(Br)ccc5oc4=O)ccnc23)cc1,83.2%
10,Clc1ccc(/C=N/Nc2ncnc3sc4c(c23)CCN(Cc2ccccc2)C4)cc1,-8.28% (active)
11,O=c1[nH]c(=O)c2c(-c3cc4ccccc4oc3=O)ccnc2[nH]1,106%
12,Cn1cc(-c2cc(N)n3nc(-c4cn(C)c5ncccc45)cc3n2)c2cccnc21,39.2%
13,Nc1nc(-c2ccccc2)c(N=Nc2ccc(Cl)cc2[N+](=O)[O-])s1,83.8%
